Activity calls are given as the source filed them. The rule behind the calls is not given here.

Drawing on PubChem BioAssay, this text covers inhibition for 40 molecules.

For this test, the target named is Pantothenate synthetase (Mycobacterium tuberculosis (strain ATCC 25618 / H37Rv)) (UniProt P9WIL5). The experiment in a line: Coupled enzyme confirmation of inhibitors against recombinant Mtb PanC (AID 375).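 Note: 0% = full reaction with vehicle and 100% = no enzyme background.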 The note with it: coupled enzyme assay; at 10 µM, active compounds read high.
Chain of Pantothenate synthetase (Mycobacterium tuberculosis (strain ATCC 25618 / H37Rv)) (P9WIL5 whole entry, looked up): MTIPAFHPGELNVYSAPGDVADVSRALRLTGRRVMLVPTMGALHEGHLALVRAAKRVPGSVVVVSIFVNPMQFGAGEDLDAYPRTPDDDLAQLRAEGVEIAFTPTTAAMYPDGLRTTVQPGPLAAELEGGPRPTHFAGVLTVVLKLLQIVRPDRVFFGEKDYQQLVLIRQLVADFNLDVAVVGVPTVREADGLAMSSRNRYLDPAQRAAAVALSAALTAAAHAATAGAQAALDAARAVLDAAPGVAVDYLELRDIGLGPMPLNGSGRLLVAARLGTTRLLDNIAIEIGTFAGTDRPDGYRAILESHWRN
As a reminder, the inhibition is the change of the read-out against control, counted positive when it falls. On to `CCn1c(SCC(=O)c2ccc(C)cc2)nnc1-c1ccoc1C`, for which the inhibition was 2% (inactive).

For the molecule `CCc1cc2c(=O)c(-c3nc4ccccc4[nH]3)coc2cc1OC(=O)N1CCOCC1`, the inhibition is 7% (inactive).

Take `COc1ccccc1OCCNC(=O)c1cccs1`: the inhibition was 0% (inactive).

As to `COC(=O)Cc1c(C)nc2nc(-c3ccccc3)[nH]n2c1=O`, the inhibition was 0% (inactive).

On to `Cc1cc(-c2ccccc2)nnc1NCCN1CCOCC1`, for which the inhibition was 0% (inactive).

Consider `NC(=O)c1ccccc1NC(=O)CCCN1C(=O)CCC1=O`, for which the inhibition is 10% (inactive).

In the case of `CCSc1nnc(NC(=O)c2ccc(C)o2)s1`, the inhibition is 9% (inactive).

In the case of `CC1=C(C(N)=O)C(c2cccnc2)n2nc(SCc3ccccc3Cl)nc2N1` (stereo not given), the inhibition is 0% (inactive).

In the case of `COc1ccc(-c2nnn(CC(=O)c3ccc4c(c3)OCCO4)n2)cc1OC`, the inhibition was 0% (inactive).

Consider `Cc1c(C(=O)OCC(C)C)[nH]c2c1C(=O)CC(c1ccco1)C2` (stereo not given), for which the inhibition is 1% (inactive).

Consider `CC(=O)Nc1ccc(-c2nn[nH]n2)cc1Cl`, for which the inhibition was 0% (inactive).

`O=C(NC1CCCCCCC1)C1CCN(c2nc3ccccc3o2)CC1`: the inhibition is 3% (inactive).

In the case of `O=c1c(-c2ccccc2)coc2c(CN3CCOCC3)c(O)ccc12`, the inhibition is 6% (inactive).

On to `CCC(Sc1nc2sc(C(=O)OC)c(C)c2c(=O)n1N)C(=O)NCC1CCCO1` (stereo not given), for which the inhibition is 4% (inactive).

For the molecule `O=C1CC(Sc2nnc(-c3ccccc3)o2)C(=O)N1c1ccccc1` (stereo not given), the inhibition was 0% (inactive).

`O=C(Nc1ccc(N2CCOCC2)cc1)c1cccc(S(=O)(=O)N2CCCC2)c1`: the inhibition is 0% (inactive).

Consider `Cc1nc(NC(=O)c2ccccc2)sc1-c1csc(NCc2ccco2)n1`, for which the inhibition is 0% (inactive).

For the molecule `CC(=O)N1C(=O)C2(C(C#N)=C(N)Oc3cc(C)oc(=O)c32)c2ccccc21` (stereo not given), the inhibition is 0% (inactive).

`C=CCOC(=O)COc1ccc2c(C)c(C)c(=O)oc2c1C`: the inhibition was 0% (inactive).

Regarding `CCOc1ccc(NC(=O)CSc2nnnn2CC(=O)O)cc1`, the inhibition is 0% (inactive).

Consider `CCC(=O)N1CCc2cc(Br)cc(S(=O)(=O)C3(C(=O)OC)CC3)c21`, for which the inhibition was 0% (inactive).

Consider `COc1cccc(NC(=O)CSc2nnc(-c3cc(-c4ccccn4)nc4ccccc34)o2)c1`, for which the inhibition is 2% (inactive).

`C=CCN=C1SCC(=O)N1S(=O)(=O)c1ccc(C)cc1`: the inhibition is 0% (inactive).

`Cc1ccc(-n2cnnn2)c2cccnc12`: the inhibition was 5% (inactive).

Take `CCN(CC)CCOC(=O)C1(C2CCCCC2)CCCCC1`: the inhibition is 0% (inactive).

On to `Cc1nc2c(-c3ccc(F)cc3)c(C)nn2c(C)c1CCC(=O)NC(C)CCc1ccco1` (stereo not given), for which the inhibition was 0% (inactive).

As to `CCN(CC)C(=O)CSC1=C(C#N)C(c2ccco2)C(C(=O)OCCOC)=C(C)N1` (stereo not given), the inhibition is 0% (inactive).

Turning to `O=C(CCS(=O)(=O)c1cccc2nsnc12)NCc1ccccc1`, the inhibition is 0% (inactive).

As to `CCN(Cc1nc2ccccc2c(=O)[nH]1)Cc1nc2cc(OC)c(OC)cc2c(=O)[nH]1`, the inhibition is 0% (inactive).

As to `CCCCc1oc2ccccc2c1C(=O)c1cc(I)c(OCCN(CC)CC)c(I)c1`, the inhibition is 8% (inactive).

Regarding `CN(C)/C=C1\N=C(c2ccc(Cl)cc2Cl)OC1=O`, the inhibition is 0% (inactive).

Take `Cc1cc(C(C)(C)C)c(O)c(C)c1CC1=NCCN1`: the inhibition was 0% (inactive).

Consider `N#CCSc1nc(-c2ccccc2)cs1`, for which the inhibition was 0% (inactive).

As to `CCCC(=O)OCCn1c(Br)nc2c1c(=O)[nH]c(=O)n2C`, the inhibition is 7% (inactive).

`Cc1ccc(S(=O)(=O)N2CCCC(C(=O)NC3=NCCS3)C2)cc1` (stereo not given): the inhibition was 12% (inactive).

For the molecule `CCOc1ccc(S(=O)(=O)n2c(C)nc3ccccc32)cc1`, the inhibition was 0% (inactive).

Take `CCOc1nc(OCC)nc(N2CCC(C)CC2)n1`: the inhibition is 0% (inactive).

As for `c1coc(CN(Cc2cccs2)Cc2nnnn2C2CCCCC2)c1`, the inhibition is 0% (inactive).

Turning to `CC(C)(C)NC[C@H](O)COc1nsnc1N1CCOCC1`, the inhibition is 2% (inactive).

As for `O=C1N[C@@H](Cc2cnc[nH]2)C(=O)N2CCC[C@@H]12`, the inhibition is 0% (inactive).
